The campaign covered roughly 2,400 compounds. About 750 (31%) were called active.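 How the source made its calls: active means median signal gain over dofetilide-blocked control wells reaching their mean plus 3 SD, so readout 1 at least 0; inactive means the rest.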 The list shows a part of the results.

Consider 101 molecules from PubChem BioAssay AID1835 (Johns Hopkins Ion Channel Center, 2009).

Chain of Voltage-gated inwardly rectifying potassium channel KCNH2 (Homo sapiens) (Q12809 whole entry, looked up): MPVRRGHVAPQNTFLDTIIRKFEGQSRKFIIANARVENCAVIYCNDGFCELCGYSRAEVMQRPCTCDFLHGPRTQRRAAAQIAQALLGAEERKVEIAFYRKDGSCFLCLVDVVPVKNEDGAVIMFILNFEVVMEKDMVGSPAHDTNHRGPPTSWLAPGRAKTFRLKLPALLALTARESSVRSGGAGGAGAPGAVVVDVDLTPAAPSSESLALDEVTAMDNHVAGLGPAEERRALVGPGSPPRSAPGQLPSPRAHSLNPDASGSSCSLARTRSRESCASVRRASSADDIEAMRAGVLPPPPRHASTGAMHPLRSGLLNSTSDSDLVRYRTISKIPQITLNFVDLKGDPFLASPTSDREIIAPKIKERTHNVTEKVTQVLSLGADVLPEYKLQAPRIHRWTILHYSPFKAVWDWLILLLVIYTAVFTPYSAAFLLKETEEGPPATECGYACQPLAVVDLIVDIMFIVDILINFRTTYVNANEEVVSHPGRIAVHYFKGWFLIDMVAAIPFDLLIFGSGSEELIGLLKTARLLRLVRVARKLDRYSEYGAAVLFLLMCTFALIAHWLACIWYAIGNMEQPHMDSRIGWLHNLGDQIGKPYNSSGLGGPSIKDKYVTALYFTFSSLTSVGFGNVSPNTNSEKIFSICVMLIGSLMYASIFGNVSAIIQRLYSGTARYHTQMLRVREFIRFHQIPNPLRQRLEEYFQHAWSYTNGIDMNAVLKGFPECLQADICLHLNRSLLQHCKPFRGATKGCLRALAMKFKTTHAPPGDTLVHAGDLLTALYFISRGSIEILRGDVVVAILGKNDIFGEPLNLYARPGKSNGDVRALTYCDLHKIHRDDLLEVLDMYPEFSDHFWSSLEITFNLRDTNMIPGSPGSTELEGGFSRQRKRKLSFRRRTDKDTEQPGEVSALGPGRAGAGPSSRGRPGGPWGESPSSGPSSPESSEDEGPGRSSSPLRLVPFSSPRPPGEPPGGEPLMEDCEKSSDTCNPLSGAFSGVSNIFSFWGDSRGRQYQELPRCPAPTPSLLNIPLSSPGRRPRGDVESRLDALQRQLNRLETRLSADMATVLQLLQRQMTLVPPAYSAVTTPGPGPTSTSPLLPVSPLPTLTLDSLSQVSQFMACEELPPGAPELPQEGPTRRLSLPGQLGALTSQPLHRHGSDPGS

This experiment has as its target Voltage-gated inwardly rectifying potassium channel KCNH2 (Homo sapiens) (UniProt Q12809). The experiment in a line: hERG protection against dofetilide inhibition, confirmation, cell-based, thallium flux, duplicate retest, dofetilide IC70 (AID 1835). The following applies: hERG cell line, FluxOR thallium flux, dofetilide-blocked; at 10 µM; stronger effect = higher value. A general note: hERG is a cardiac potassium channel; its block is linked to QT prolongation.
Regarding `COc1ccc(C(=O)NCc2nnc(SCC(=O)NC3CCCCC3)n2C)cc1`, the activity increase over dofetilide control, less the hit threshold was -18% (inactive). The figure for `Cc1cc(C)cc(-n2c(C)cc(/C=N/NC(=O)CN(c3c(C)cccc3C)S(C)(=O)=O)c2C)c1` is -1% (inactive). On to `O=[N+]([O-])c1ccccc1OCCNCc1ccccc1`, for which the activity increase over dofetilide control, less the hit threshold is 9% (active). With `O=C(NC(=S)N1CCN(c2c(Cl)cccc2[N+](=O)[O-])CC1)c1cccs1`, the activity increase over dofetilide control, less the hit threshold was 2% (active). In the case of `Cc1ccc2nc(NC(=S)NC(=O)c3ccco3)sc2c1`, the activity increase over dofetilide control, less the hit threshold is 50% (active). Next, `CCn1c(SC(C)C(=O)O)nc2sc3c(c2c1=O)CCC3` (stereo unspecified): 7% (active); `CCC(=O)Nc1nnc(-c2ccccn2)o1`: -17% (inactive); `O=C(NC(=S)Nc1ccc(N2CCCCC2)c(Cl)c1)c1cccs1`: 23% (active). Consider `CCCCN(C(=O)CNC(=O)c1cccs1)C(C(=O)NC1CCCC1)c1ccncc1` (stereo unspecified), for which the activity increase over dofetilide control, less the hit threshold is -6% (inactive).

Turning to `O=C(NC(=S)Nc1nc2ccccc2s1)c1ccco1`, the activity increase over dofetilide control, less the hit threshold was -3% (inactive). On to `CCC1=NN(C(=O)c2ccc(Cl)cc2)C(O)(c2ccccc2)C1` (stereo unspecified), for which the activity increase over dofetilide control, less the hit threshold was -24% (inactive).

Regarding `O=C(Nc1ccccc1C(=O)O)c1cncc(Br)c1`, the activity increase over dofetilide control, less the hit threshold is 12% (active). Consider `O=C(COc1ccc(S(=O)(=O)NCc2ccccc2)cc1Cl)NCC1CCCO1` (stereo unspecified), for which the activity increase over dofetilide control, less the hit threshold was -26% (inactive). Consider `O=C(Nc1ccc2[nH]c(=S)sc2c1)Nc1ccccc1F`, for which the activity increase over dofetilide control, less the hit threshold was -16% (inactive). Next, `CCc1ccc(NC(=O)C(=O)NNC(=O)c2cccs2)cc1`: 61% (active); `Cc1cc(C(=O)NCc2ccc(S(N)(=O)=O)cc2)ccc1[N+](=O)[O-]`: -15% (inactive). Next, `Fc1cccc(/C=N/Nc2ccc3ccccc3n2)c1`: -7% (inactive).

Take `CCc1ccc(NC(=S)NC(=O)c2c(-c3ccccc3Cl)noc2C)cc1`: the activity increase over dofetilide control, less the hit threshold is -2% (inactive). `Oc1c(Br)cc(Br)cc1C=Nc1ccc2c(c1)OCCO2`: the activity increase over dofetilide control, less the hit threshold was -12% (inactive).

For `O=C(NCC1CCS(=O)(=O)C1)Oc1ccccc1` (stereo unspecified), the activity increase over dofetilide control, less the hit threshold was -15% (inactive). Next, `O=c1c2cccnc2[nH]c(=S)n1CCC1=CCCCC1`: -3% (inactive); `COc1ccccc1NC(=O)C(=O)NNC(=O)c1ccco1`: 35% (active); `O=C(NC(=S)Nc1ccc(N2CCCCC2)cc1)c1ccco1`: 45% (active).

As to `Cc1cc(Cl)c(S(N)(=O)=O)cc1OCC(=O)NC1CCCCC1`, the activity increase over dofetilide control, less the hit threshold was -8% (inactive). The figure for `COc1ccc(C(=O)Nc2ccccc2C(=O)O)cc1Cl` is 5% (active); for `Cc1csc(NC(=O)C2C3C=CC(C3)C2C(=O)O)n1` (stereo unspecified) it is -19% (inactive); for `COc1ccc(NC(=O)N2CCN(c3ccc([N+](=O)[O-])cc3)CC2)cc1OC` it is -14% (inactive).

Take `O=C(c1ccc(CS(=O)c2cccc(Cl)c2)o1)N1CCCCCC1` (stereo unspecified): the activity increase over dofetilide control, less the hit threshold was -7% (inactive). As to `Cc1ccc(/C=N/Nc2nc(C(C)(C)C)cs2)o1`, the activity increase over dofetilide control, less the hit threshold is -17% (inactive). The figure for `Cc1cc(C(=O)NNC2CC(=O)N(c3ccc4ccccc4c3)C2=O)c(C)o1` (stereo unspecified) is -6% (inactive); for `CN(C(=O)c1cnccn1)c1nnc(-c2cnccn2)s1` it is -15% (inactive); for `CCOC(=O)c1c(NS(=O)(=O)Cc2ccccc2)sc2c1CCCC2` it is 69% (active). Regarding `CN(C(=S)NC(=O)c1ccc(Cl)cc1)C1CCCCC1`, the activity increase over dofetilide control, less the hit threshold was -3% (inactive).

Turning to `C=CCN(c1ccc(C(=O)NC(C)C)cc1)S(C)(=O)=O`, the activity increase over dofetilide control, less the hit threshold was -10% (inactive). Take `COc1ccc(-c2cc(C(F)(F)F)nc(SCC(=O)NCc3cccs3)n2)cc1`: the activity increase over dofetilide control, less the hit threshold is -18% (inactive). Next, `O=c1c2ccc(Cl)cc2nc(-c2cccc(C(F)(F)F)c2)n1O`: 94% (active); `Cc1cccc(NC(=O)C(=O)NNC(=O)c2ccc(C(C)(C)C)cc2)c1`: 83% (active). `COc1ccc(Br)cc1CNc1ccccc1`: the activity increase over dofetilide control, less the hit threshold was -21% (inactive).

Take `O=[N+]([O-])c1ccc(-c2ccc(/C=N/n3cnnc3)o2)c(Br)c1`: the activity increase over dofetilide control, less the hit threshold is 12% (active). In the case of `Cc1cccc(N2CCN(C(=O)CNC(=O)c3cccc([N+](=O)[O-])c3)CC2)c1C`, the activity increase over dofetilide control, less the hit threshold was 13% (active). For the molecule `CC(=O)c1c(N2CCN(Cc3ccccc3)CC2)[nH]c(-c2ccccc2)nc1=S`, the activity increase over dofetilide control, less the hit threshold was 15% (active). In the case of `Cc1csc2ncc(C(=O)N3c4ccccc4CC3C)c(=O)n12` (stereo unspecified), the activity increase over dofetilide control, less the hit threshold was -2% (inactive).

For `COc1ccc(NC(=O)CNC(=O)c2cccs2)cc1Cl`, the activity increase over dofetilide control, less the hit threshold is -8% (inactive). In the case of `CCOc1ccc2nc(N3C(=O)/C(=C/c4ccc(Cl)cc4)NC3=S)sc2c1`, the activity increase over dofetilide control, less the hit threshold was 22% (active). For the molecule `Fc1ccc(-n2cc(-c3ccccc3)c3c(=S)nc[nH]c32)cc1`, the activity increase over dofetilide control, less the hit threshold was -1% (inactive).

Turning to `C=CCn1c(=S)[nH]c2sc3c(c2c1=O)CCC3`, the activity increase over dofetilide control, less the hit threshold is 27% (active). With `O=C(NC(=S)N1CCCCCC1)c1ccc(Cl)cc1Cl`, the activity increase over dofetilide control, less the hit threshold is 11% (active).

With `Cc1c(Cl)cccc1NC(=S)N=Nc1c(O)n(CN2CCOCC2)c2ccccc12`, the activity increase over dofetilide control, less the hit threshold was 18% (active).

For `Nc1ncnc(Oc2cccc3cccnc23)c1[N+](=O)[O-]`, the activity increase over dofetilide control, less the hit threshold is -12% (inactive). With `CCCCNC(=S)N/N=C/C1=CCC2CC1C2(C)C` (stereo unspecified), the activity increase over dofetilide control, less the hit threshold is -22% (inactive). Turning to `CCN(CC)C(=S)NC(=O)c1ccc(OC)c(Br)c1`, the activity increase over dofetilide control, less the hit threshold is 11% (active).

On to `CCSc1nc2c(c(=O)[nH]1)C(c1ccc(C)cc1)C1=C(CCCC1=O)N2` (stereo unspecified), for which the activity increase over dofetilide control, less the hit threshold is -7% (inactive).

In the case of `Cc1ccc(Cn2c(O)c(N=NC(=S)Nc3ccccc3F)c3ccccc32)cc1`, the activity increase over dofetilide control, less the hit threshold was -13% (inactive). Turning to `COc1ccc(CNC(=O)C(=O)c2cn(CC(=O)N3CCCC3)c3ccccc23)cc1`, the activity increase over dofetilide control, less the hit threshold was -21% (inactive). For `O=C(COc1ccc2ccccc2c1)Nc1ccc(Br)cc1C(=O)O`, the activity increase over dofetilide control, less the hit threshold was -10% (inactive). Regarding `COc1ccc(C)cc1-n1nnnc1SCc1nc2ccccc2c(=O)[nH]1`, the activity increase over dofetilide control, less the hit threshold was -16% (inactive). Turning to `CN(C)/C(=N\S(=O)(=O)c1ccccc1)c1ccc(F)cc1`, the activity increase over dofetilide control, less the hit threshold was -9% (inactive). For the molecule `Nc1cc(N)nc(SCc2cc(=O)oc3cc4c(cc23)CCC4)n1`, the activity increase over dofetilide control, less the hit threshold is -35% (inactive). In the case of `Cc1cc([N+](=O)[O-])ccc1-c1ccc(C2Nc3ccccc3C(=O)N2O)o1` (stereo unspecified), the activity increase over dofetilide control, less the hit threshold was 7% (active). In the case of `O=C(N=C1SC2CS(=O)(=O)CC2N1c1cccc(Cl)c1Cl)C1CCCO1` (stereo unspecified), the activity increase over dofetilide control, less the hit threshold was -15% (inactive). The figure for `Cc1cc(N2C(=O)C(O)=C(C(=O)c3cccs3)C2c2ccccc2)no1` (stereo unspecified) is -11% (inactive); for `CC(NC(=O)c1ccc(F)cc1)c1ccc2c(c1)CCCC2` (stereo unspecified) it is -12% (inactive).

In the case of `CCC(C)NC(=O)Cn1nc(C(F)(F)F)c2c1CCCC2` (stereo unspecified), the activity increase over dofetilide control, less the hit threshold was -7% (inactive). For the molecule `COc1ccc(C(=O)CC(=O)C(=O)Nc2ccc(C)cc2Cl)cc1`, the activity increase over dofetilide control, less the hit threshold is 35% (active).

With `O=C(CN(C(=O)CNS(=O)(=O)c1ccc(F)cc1)c1cccc(F)c1)NCC1CCCO1` (stereo unspecified), the activity increase over dofetilide control, less the hit threshold was -17% (inactive).

For `CC1=CC(=O)C(C(C)C)=CC1=NC(=O)c1ccc(C)cc1`, the activity increase over dofetilide control, less the hit threshold is -36% (inactive). With `Cn1cc(/C=C2\SC(=O)NC2=S)c2ccccc21`, the activity increase over dofetilide control, less the hit threshold was -24% (inactive).

Turning to `O=C(Nn1c(O)c(C=C2N=c3ccccc3=N2)sc1=S)c1cccc(Cl)c1`, the activity increase over dofetilide control, less the hit threshold was 33% (active). Next, `CCc1cc2c(=O)n(CCC(C)C)c(=S)[nH]c2s1`: 71% (active); `Cc1cc(C(=O)Nc2cccc3ccccc23)c(C)o1`: -12% (inactive); `CCOC(=O)CSc1nnc(NC(=O)c2ccc3c(c2)OCO3)s1`: -22% (inactive). Consider `O=C(Nc1cccnc1)c1cc(-c2cccs2)on1`, for which the activity increase over dofetilide control, less the hit threshold is -16% (inactive). Turning to `COc1ccc(CCNC(=O)c2ccc3c(c2)OCO3)cc1`, the activity increase over dofetilide control, less the hit threshold was -16% (inactive). For `Oc1c(Br)cc(Br)cc1C=Nc1ccc2[nH]ncc2c1`, the activity increase over dofetilide control, less the hit threshold was -2% (inactive). Next, `COC(=O)c1cc(-c2ccc(C)cc2)n[nH]1`: -17% (inactive).

`O=C(O)c1ccc2c(c1)C(=O)N(c1cc([N+](=O)[O-])ccn1)C2=O`: the activity increase over dofetilide control, less the hit threshold is -3% (inactive).

On to `O=C(Nc1cccnc1)c1ccc(COc2ccccc2Br)o1`, for which the activity increase over dofetilide control, less the hit threshold was -3% (inactive). Next, `C=CCNC(=O)c1ccccc1NC(=O)COc1ccc(OC)cc1`: -2% (inactive); `CCOC(=O)c1sc2nc(C)[nH]c(=S)c2c1C`: 21% (active).

For `COc1cccc(C(=O)NNC(=O)C(=O)Nc2cccc(Cl)c2C)c1`, the activity increase over dofetilide control, less the hit threshold is 50% (active).

Turning to `O=C(NC(=S)Nc1ccccc1N1CCCC1)c1ccc(-c2cccc([N+](=O)[O-])c2)o1`, the activity increase over dofetilide control, less the hit threshold was -6% (inactive). For the molecule `Cc1cccc(C)c1NC(=S)NC(=O)c1ccc(Br)o1`, the activity increase over dofetilide control, less the hit threshold is 73% (active).

For the molecule `CCC1=C(OC(=O)N(CC)CC)N2C(=O)OC(=NCC3CC3)[C@]2(C)[C@H]2C1=CC[C@H]1C(=O)N(C)C(=O)[C@H]12`, the activity increase over dofetilide control, less the hit threshold is -1% (inactive). Regarding `C/C(=N\NC(=O)c1cc2ccccc2cc1O)c1cc2ccccc2o1`, the activity increase over dofetilide control, less the hit threshold was 95% (active). For `O=C(CSc1nnc(NC(=O)c2ccc(S(=O)(=O)N3CCOCC3)cc2)s1)Nc1ccccc1C(F)(F)F`, the activity increase over dofetilide control, less the hit threshold is -13% (inactive). As to `CCN1CCCC(CO)(Cc2ccccc2)C1` (stereo unspecified), the activity increase over dofetilide control, less the hit threshold is -8% (inactive). Take `Cc1ccccc1C(=O)NNC(=O)c1cccc([N+](=O)[O-])c1`: the activity increase over dofetilide control, less the hit threshold is -31% (inactive).

As for `Cc1cc(C)c(C(=O)c2ccc(C(=O)N3CCCCC3)cc2)c(C)c1`, the activity increase over dofetilide control, less the hit threshold was 23% (active). Consider `CC(/C=C1\N=C(SCc2ccccc2Cl)SC1=O)=C\c1ccccc1`, for which the activity increase over dofetilide control, less the hit threshold was -9% (inactive).

`C=CCn1c(=S)[nH]c2nc3c(cc2c1=O)CCCC3`: the activity increase over dofetilide control, less the hit threshold was -9% (inactive). Next, `CCOP(=O)(OCC)C(NC(=O)c1ccc(OC)c(OC)c1)c1ccccc1` (stereo unspecified): -14% (inactive). On to `O=C(Cc1cccs1)Nn1c(Cc2cccs2)nc2ccccc2c1=O`, for which the activity increase over dofetilide control, less the hit threshold was -7% (inactive). As for `Cc1ccc(-n2ccc(=O)c(C(=O)Nc3ccc(S(=O)(=O)Nc4nccs4)cc3)n2)cc1`, the activity increase over dofetilide control, less the hit threshold is -3% (inactive). Regarding `Cc1c(/C=C2\SC(=O)N(CC(=O)Nc3ccc4c(c3)OCO4)C2=O)c2ccccc2n1C`, the activity increase over dofetilide control, less the hit threshold is -11% (inactive). Take `C=CCn1c(SCC(N)=O)nc2scc(-c3ccc(C)o3)c2c1=O`: the activity increase over dofetilide control, less the hit threshold was -19% (inactive). For `COc1cc(OC)c(C2=NOC(C(=O)Nc3ccc4c(c3)OCO4)C2)cc1Cl` (stereo unspecified), the activity increase over dofetilide control, less the hit threshold was -21% (inactive).

On to `COC(=O)CNC(=S)NC(=O)c1ccc(C(C)(C)C)cc1`, for which the activity increase over dofetilide control, less the hit threshold was -8% (inactive). On to `CCOC(=O)c1c(SCC(=O)Nc2nc(C)cs2)nc(=O)[nH]c1C`, for which the activity increase over dofetilide control, less the hit threshold was -16% (inactive). With `O=C1OC(/C=C/c2ccc(Cl)cc2Cl)=NC/1=C\c1cccs1`, the activity increase over dofetilide control, less the hit threshold was -7% (inactive). As for `CCCCC1(O)CC(C(F)(F)F)=NN1C(=O)COc1ccccc1` (stereo unspecified), the activity increase over dofetilide control, less the hit threshold is 4% (active).

For `Cc1cccc(C(=O)NNC(=S)NC(=O)c2ccccc2)c1`, the activity increase over dofetilide control, less the hit threshold is -20% (inactive).
